From the supplement of paper PMC10981050
Several values for one entry are separate records, joined by “and”; a condition that tells them apart may be missing. Identical values can stand only once. Counter-ions that a name gives are not always drawn.

Assays:
Assay in all cases: cell viability relative to vehicle control; higher = less cytotoxic
Settings in all cases: 10 µM
K562 = test system: K562
How it was run: (§1)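 After removal of identity-inconsistent compounds, the Selleck bioactive, kinase and epigenetic probe libraries were screened on CRISPR-edited mutant clones and isogenic wild-type clones of four leukaemia lines. Plates were 384-well, each well holding 2000 cells in 50 µL medium and receiving a single 10 µM acoustically dispensed dose. CellTiter-Glo luminescence was read 48 h later, after the supernatant was taken off. Genedata Screener was used to express viability as percent of the on-plate vehicle control.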

MARIMO = test system: MARIMO
How it was run: as §1

MOLM14 = test system: MOLM14
How it was run: as §1

OCI-AML2 = test system: OCI-AML2
How it was run: as §1

Row | Structure (SMILES) | cell viability (K562; SRSF2 genotype: SRSF2 P95H/wt) | cell viability (K562; SRSF2 genotype: SRSF2 wt/wt) | cell viability (MARIMO; SRSF2 genotype: SRSF2 P95H/wt) | cell viability (MARIMO; SRSF2 genotype: SRSF2 wt/wt) | cell viability (MOLM14; SRSF2 genotype: SRSF2 P95H/wt) | cell viability (MOLM14; SRSF2 genotype: SRSF2 wt/wt) | cell viability (OCI-AML2; SRSF2 genotype: P95H/wt) | cell viability (OCI-AML2; SRSF2 genotype: wt/wt)
1 | O=C1C(c2[nH]c3ccc(S(=O)(=O)O)cc3c2O)=Nc2ccc(S(=O)(=O)O)cc21 [Indigo carmine] | 98.1% and 93.6% | 94.2% | 94.5% | 106% | 83.1% | 99.5% | 79.9% | 84%
2 | C[C@@H](CN1CC(=O)NC(=O)C1)N1CC(=O)NC(=O)C1 [Dexrazoxane Hydrochloride] | 99.3% and 102% | 97.5% | 92.4% | 96.4% | 70.5% | 78% | 75.2% | 76.2%
3 | CCN(CC)Cc1ccc2cc(COC(=O)Nc3ccc(C(=O)NO)cc3)ccc2c1 [ITF2357 (Givinostat)] | 1.36% and 7.22% | 1.85% | 4.74% | 9.63% | 0.81% | 0.55% | 1.72% | 3.52%
4 | CC(C)(C)C[C@@H]1N[C@@H](C(=O)N[C@H]2CC[C@H](O)CC2)[C@H](c2cccc(Cl)c2F)[C@]12C(=O)Nc1cc(Cl)ccc12 | 76.2% and 81.8% | 74.8% | 84.9% | 83.6% | 0.31% | 0.33% | 0.34% | 8.97%
5 | Cc1cc(C)cc(C(=O)NOCCCCCC(=O)NO)c1 | 1.41% and 17.1% | 4.57% | 7.1% | 10.6% | 0.7% | 0.46% | 2.75% | 5.29%
6 | N#CC(=Cc1ccc(-c2cc(Cl)ccc2Cl)o1)C(=O)Nc1cccc2ncccc12 | 101% and 104% | 91.8% | 99.1% | 99.8% | 116% | 112% | 88.3% | 92%
7 | CC(=O)Cc1cc(=O)c2c(C)cc(O)c([C@@H]3O[C@H](CO)[C@@H](O)[C@H](O)[C@H]3O)c2o1 [Aloesin] | 101% and 97.6% | 102% | 102% | 104% | 109% | 101% | 105% | 105%
8 | OCCOCCN1CCN(C(c2ccccc2)c2ccc(Cl)cc2)CC1 (stereo not given) [Hydroxyzine 2HCl] | 90.8% and 99.8% | 96.4% | 85.2% | 88.6% | 86.6% | 95% | 95.4% | 86.1%
9 | O=C(O)c1ccccc1C(=O)Nc1ccc(-c2ccccc2)cc1 [Kartogenin] | 106% and 113% | 103% | 105% | 107% | 106% | 105% | 105% | 97.9%
10 | C[C@H](N[C@@H](CCc1ccccc1)C(=O)O)C(=O)N1CCC[C@H]1C(=O)O [Enalaprilat dihydrate] | 103% and 100% | 100% | 98.7% | 109% | 102% | 103% | 99.4% | 108%
11 | Clc1ccc2c(N3CCN(CCCN4CCN(c5ccnc6cc(Cl)ccc56)CC4)CC3)ccnc2c1 [Piperaquine phosphate] | 99.4% and 95% | 98.2% | 93.8% | 103% | 85.3% | 102% | 92.7% | 88%
12 | O=C1Cc2c([nH]c3ccc(Br)cc23)-c2ncccc2N1 [1-Azakenpaullone] | 109% and 116% | 104% | 122% | 127% | 128% | 122% | 153% | 148%
13 | Nc1ncnc2c1c(I)cn2C1OC(CO)C(O)C1O (stereo not given) [5-Iodotubercidin] | 4.74% and 10.8% | 6.66% | 12.2% | 5.58% | 0.78% | 0.42% | 2.92% | 13.1%
14 | CN1CCC(COc2cnc(-c3cccc(Cn4nc(-c5cccc(C#N)c5)ccc4=O)c3)nc2)CC1 | 30.9% and 26.1% | 30.5% | 61.7% | 63.6% | 55.6% | 47.5% | 49.2% | 52.8%
15 | Clc1cccc(-c2nnnn2Cc2cccnc2)c1Cl | 103% and 112% | 106% | 102% | 101% | 101% | 108% | 108% | 116%
16 | CCCCCCCCCCCCCCCC(=O)OCC [Ethyl palmitate] | 101% | 97.9% | 103% | 106% | 106% | 101% | 98% | 107%
17 | OC[C@H]1O[C@@](CO)(OC[C@@]2(O[C@H]3O[C@H](CO)[C@@H](O)[C@H](O)[C@H]3O)O[C@H](CO)[C@@H](O)[C@@H]2O)[C@@H](O)[C@@H]1O [1-Kestose] | 118% and 105% | 110% | 105% | 99.2% | 99% | 110% | 106% | 112%
18 | CC(=O)OCC1=C(C(=O)O)N2C(=O)[C@@H](NC(=O)CSc3ccncc3)[C@H]2SC1 [cephapirin sodium] | 102% and 105% | 105% | 106% | 107% | 99.5% | 105% | 117% | 101%
19 | O=C(Nc1ccccc1Br)N[C@@H]1CCN(c2ccc(C(F)(F)F)cn2)C1 | 88.5% and 90.8% | 91.5% | 89.3% | 101% | 98.5% | 99.3% | 78.4% | 89.7%
20 | CC1=CC(=O)c2ccccc2C1=O [Menadione] | 95.2% and 95.7% | 108% | 98.9% | 93.1% | 91.1% | 102% | 14.8% | 12.8%

Row | Structure (SMILES) | cell viability (K562; SRSF2 genotype: SRSF2 P95H/wt) | cell viability (K562; SRSF2 genotype: SRSF2 wt/wt) | cell viability (MARIMO; SRSF2 genotype: SRSF2 P95H/wt) | cell viability (MARIMO; SRSF2 genotype: SRSF2 wt/wt) | cell viability (MOLM14; SRSF2 genotype: SRSF2 P95H/wt) | cell viability (MOLM14; SRSF2 genotype: SRSF2 wt/wt) | cell viability (OCI-AML2; SRSF2 genotype: P95H/wt) | cell viability (OCI-AML2; SRSF2 genotype: wt/wt)
21 | C[C@H](NC(=O)/C(C#N)=C/c1cccc(Br)n1)c1ccccc1 | 25.6% and 17.4% | 20.6% | 11.2% | 7.31% | 2.5% | 0.75% | 10.2% | 7.71%
22 | CC[C@H]1OC(=O)[C@H](C)[C@@H](O[C@H]2C[C@@](C)(OC)[C@@H](O)[C@H](C)O2)[C@H](C)[C@@H](O[C@@H]2O[C@H](C)C[C@H](N(C)C)[C@H]2O)[C@](C)(O)C[C@@H](C)C(=O)[C@H](C)[C@@H](O)[C@]1(C)O [Erythromycin thiocyanate] | 97.3% and 94.2% | 94.6% | 82.7% | 91.9% | 87.9% | 89.1% | 87% | 90.1%
23 | O=C(Nc1ccc(Br)cc1)c1ccc(Br)c(S(=O)(=O)NCc2ccccc2)c1 | 83.5% and 88.7% | 86.8% | 88.5% | 93.7% | 96.9% | 96% | 76.2% | 76%
24 | Cc1oncc1C(=O)Nc1ccc(C(F)(F)F)cc1 [Leflunomide] | 93.4% and 96.5% | 86.8% | 94.9% | 90.1% | 102% | 98.3% | 80.3% | 85.1%
25 | CC(=O)O[C@H]1C(=O)[C@@]2(C)[C@H]([C@H](OC(=O)c3ccccc3)[C@]3(O)C[C@H](OC(=O)[C@H](O)[C@@H](NC(=O)c4ccccc4)c4ccccc4)C(C)=C1C3(C)C)[C@]1(OC(C)=O)CO[C@@H]1C[C@@H]2O [7-Epitaxol] | 19.6% and 30.7% | 26.1% | 7.11% | 4.44% | 8% | 2.61% | 6.19% | 12.1%
26 | CC(O)COCC1OC2OC3C(COCC(C)O)OC(OC4C(COCC(C)O)OC(OC5C(COCC(C)O)OC(OC6C(COCC(C)O)OC(OC7C(COCC(C)O)OC(OC8C(COCC(C)O)OC(OC1C(O)C2O)C(O)C8O)C(O)C7O)C(O)C6O)C(O)C5O)C(O)C4O)C(O)C3O (stereo not given) | 100% and 108% | 109% | 105% | 112% | 106% | 108% | 108% | 95.8%
27 | O=C(O)C=Cc1cccc(O)c1 [3-Hydroxycinnamic acid] | 106% and 93.7% | 97.5% | 86.6% | 97.3% | 87.9% | 93.2% | 91.4% | 94.3%
28 | CCCC(=O)Nc1cccc(NC(=O)c2ccccc2Br)c1 | 92.9% | 95.5% | 97.8% | 96.5% | 102% | 100% | 95.7% | 95%
29 | CC(C)N(CCCNC(=O)Nc1ccc(C(C)(C)C)cc1)C[C@H]1O[C@@H](n2ccc3c(N)ncnc32)[C@H](O)[C@@H]1O | 94.6% and 92.6% | 86.1% | 89.3% | 96.9% | 95.5% | 92% | 84.3% | 89.6%
30 | Nc1nc2ccc(OC(F)(F)F)cc2s1 [Riluzole (Rilutek)] | 94.3% and 96.3% | 88.4% | 94% | 90.6% | 81.8% | 98.6% | 103% | 94.8%
31 | O=C(NNc1nc2cc(F)ccc2n2cccc12)c1cnccn1 | 24.8% and 29.5% | 12.5% | 12.6% | 15.3% | 4.38% | 1.25% | 12.4% | 10.5%
32 | CCN(CC)CCCC(C)Nc1c2ccc(Cl)cc2nc2ccc(OC)cc12 (stereo not given) [Quinacrine Dihydrochloride Dihydrate] | 2.28% and 4.46% | 2.17% | 1.66% | 2.15% | 0.54% | 0.64% | 0.59% | 0.97%
33 | C#C[C@]1(O)CC[C@H]2[C@@H]3CCc4cc(OC)ccc4[C@H]3CC[C@@]21C [Mestranol] | 79% and 93.7% | 96.3% | 78.5% | 76% | 90.7% | 99.9% | 74.9% | 82%
34 | CN(C)CCNC(=O)c1cccn2c(=O)c3cc4ccccc4cc3nc12 | 32.5% and 33.8% | 30.8% | 35% | 26.6% | 0.3% | 0.24% | 0.28% | 1.23%
35 | O=S(=O)(O)CCSSCCS(=O)(=O)O [Dimesna] | 107% and 101% | 95% | 99.3% | 103% | 96.3% | 99.6% | 106% | 105%
36 | CCCCN1CCCC[C@H]1C(=O)Nc1c(C)cccc1C [Levobupivacaine HCl] | 82.7% and 79.1% | 80.2% | 82.3% | 85.1% | 83.5% | 88.7% | 82.3% | 90.8%
37 | CCN(CC)c1ccc2c(-c3ccccc3C(=O)O)c3ccc(=[N+](CC)CC)cc-3oc2c1 [Rhodamine B] | 51.1% and 54.3% | 53% | 51.3% | 59.4% | 48.5% | 61% | 58.7% | 49.6%
38 | CCC(=O)O[C@]1(C(=O)CCl)[C@@H](C)C[C@H]2[C@@H]3C[C@H](F)C4=CC(=O)C=C[C@]4(C)[C@@]3(F)[C@@H](O)C[C@@]21C [Halobetasol Propionate] | 92.5% and 97.2% | 89% | 101% | 98.1% | 76.3% | 85.8% | 99.3% | 105%
39 | O=C(Nc1ccc2c(O)cc(S(=O)(=O)O)cc2c1)Nc1ccc2c(O)cc(S(=O)(=O)O)cc2c1 | 103% and 108% | 99.1% | 110% | 101% | 101% | 104% | 112% | 111%
40 | CC(C)(C)c1cc(/C=C(\C#N)C(N)=S)cc(C(C)(C)C)c1O [Tyrphostin AG 879 (AG 879)] | 22.1% and 17.9% | 25.2% | 73.5% | 68.3% | 20.1% | 14.8% | 7.33% | 15.8%
